# According to PubChem BioAssay AID893 (National Center for Advancing Translational Sciences (NCATS), 2007):
# Screen size: about 75,000 compounds; about 5,700 (7.6%) were called active. Where a call stands in place of a potency, no number is given. About 7% were inconclusive and are not listed. Only a selection was taken, and actives are over-represented in it overall. Unmarked numbers belong to inactive results. Calls come from the whole dose curve; as a rule, active = well fitted inhibition curve with a large enough effect; inconclusive = small, poorly fitted or top-dose-only effect; inactive = no such curve, though single readings can be large or run the other way.
# Molecular target: 3-hydroxyacyl-CoA dehydrogenase type-2 (Homo sapiens) (UniProt Q99714)
# Test: qHTS Assay for Inhibitors of HSD17B4, hydroxysteroid (17-beta) dehydrogenase 4;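 note: the protocol describes HADH2 (HSD17B10) and not the HSD17B4 of the title; nearly all actives have a fitted effect of over 70% in size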
# Conditions: recombinant HSD17B10, NADH fluorescence kinetic; series mostly up to 57.1 µM
# In short: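 Enzyme plus compound, 15 min room temperature; substrate mix added (NAD+ 1 mM, beta-hydroxybutyryl-CoA 90 uM final); plates read kinetically for NADH fluorescence. HADH2 was His-tagged, E. coli-derived, 20 nM.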
# Potency is the fitted concentration of half-maximal effect.
SMILES,"activity change, negative = inhibition",Potency
COc1ccc(NC(=O)Nc2cccc3cccnc23)cc1,–,inactive
COc1ccc(N(CC(=O)NC2CCCCCCC2)S(=O)(=O)c2c(C)nn(C)c2C)cc1,–,inactive
Cn1nc(-c2ccc(Cl)cc2)c2cc(C(=O)NCc3ccco3)sc21,–,31.6 µM (active)
Cc1ccc(Br)cc1,–,inactive
CC(C)CCn1c(CN(C)Cc2ccccc2)nc2c1c(=O)n(C)c(=O)n2C,–,inactive
Cc1ccc2cc3cc(C(=O)N4CCCCCC4)oc3nc2c1,–,25.1 µM (active)
COc1cc(NC(=O)N2CCOCC2)cc(OC)c1,–,inactive
Cn1c(=O)n(CCc2ccccc2)c(=O)c2c1nc1n2CCCN1c1ccccc1,–,inactive
CCOc1ccc(CNC(=O)C2CCC(=O)N2C2CCCC2)cc1OC (stereo unspecified),–,inactive
CC(=O)Oc1ccccc1C(=O)Nc1ncc([N+](=O)[O-])s1,–,inactive
CCOc1ccc(NC(=O)Nc2cc(C)ccc2OC)cc1,–,inactive
C#CCCCCCCCCCCCCCCCC(=O)O,–,15.8 µM (active)
O=c1c(O)c(-c2ccc(O)cc2)oc2ccccc12,–,25.1 µM (active)
COc1cc2[nH]c(=S)n(Cc3ccc(C)o3)c(=O)c2cc1OC,–,inactive
COCCn1c(=O)c(CCc2ccccc2)nc2cncnc21,–,inactive
COc1ccc(N2C(=O)c3cccc4cccc(c34)C2=O)nn1,–,31.6 µM (active)
CC(=O)Oc1cccc(N2C(=O)C3CC=C(Cl)CC3C2=O)c1 (stereo unspecified),–,inactive
O=C(O)c1cccc(S(=O)(=O)NCCO)c1,10% [at 11.4 µM],–
CCCCOc1ccc(C(=O)NCc2ccco2)cc1,–,inactive
CCOC(=O)c1nnn(-c2nonc2OC)c1-c1ccccc1,–,inactive
C=CC(=O)OCCOCCOCCOCCOC(=O)C=C,–,inactive
COC(=O)c1ccc(/C=N\n2c(C)nnc2C)cc1,–,inactive
Cc1nc(C)c(C(=O)Nc2cccc(C)c2C)o1,–,inactive
O=C1C(c2[nH]c3ccccc3c2O)=Nc2ccccc21,–,31.6 µM (active)

SMILES,"activity change, negative = inhibition",Potency
CCn1cc(C(=O)NC2CCCCCC2)c(=O)c2cc(S(=O)(=O)N3CCCCC3)ccc21,–,inactive
O=C(CN1CCN(S(=O)(=O)c2ccc(F)cc2)CC1)Nc1ccccc1F,–,inactive
COc1cccc(-c2nc(Nc3ccncc3)c3ccccc3n2)c1,–,inactive
C=CCOC(=O)C(C(C)=O)C(NC(=O)OC)c1ccccc1 (stereo unspecified),10.6% [at 11.4 µM],–
O=C(Cn1nnc(-c2ccc(CN3CCOCC3)cc2)n1)NC1CCCCC1,–,inactive
Nc1c(C(=O)NCc2ccccc2)nnn1Cc1cccc(Cl)c1,–,inactive
COc1ccc(CC(=O)Nc2ccc(-c3nnc(-c4ccc(C)cc4)o3)cc2)cc1,–,2.51 µM (active)
COc1ccc(CCC(=O)c2c(O)cc(OC3OC(CO)C(O)C(O)C3O[C@@H]3OC(C)C(O)C(O)C3O)cc2O)cc1O (stereo partly specified),–,inactive
O=C(COC(=O)c1ccc(Oc2ccccc2)cc1)Nc1nnc(-c2ccccc2)o1,–,inactive
COc1ccc(CC(=O)c2ccc(O)cc2O)cc1OC,–,inactive
CCCCN(CC)CCCNC(=O)CS(=O)(=O)Cc1nc(-c2cccc(OC)c2)oc1C,–,inactive
Cc1nnc(SCC(N)=O)n1CC1CCCO1 (stereo unspecified),–,inactive
Cc1cc(C(=O)O)ccc1[N+](=O)[O-],–,inactive
C=CCOC(=O)c1ccccc1C(=O)OCC=C,–,inactive
COc1ccccc1Cn1c(=S)[nH]c2cc(C(=O)N3CCN(C)CC3)ccc2c1=O,–,inactive
O=S1(=O)CCN2C(=N1)SC1=C2CCN(Cc2ccccc2)C1,–,inactive
O=C1CN(C(=O)COC(=O)C2CC(=O)N(Cc3ccco3)C2)c2ccccc2N1 (stereo unspecified),–,inactive
CCOC(=O)CSc1nnc(CNC(=O)Cc2ccccc2)n1-c1ccccc1OC,–,inactive
C[C@H]1CC[C@H](C(=O)O)N[C@@H]1c1ccc(C#Cc2ccccc2)cc1,-1.28% [at 11.4 µM],–
O=C(c1cccc(C(=O)N2CCc3ccccc32)n1)N1CCc2ccccc21,–,inactive
CNC(=O)c1c(NC(=O)c2ccc(S(=O)(=O)N3CCOCC3)cc2)sc2c1CCC2,–,inactive
Nc1ncnc2c1ncn2C1CC(O)C(CO)O1 (stereo unspecified),–,inactive
CN1C(=O)c2ccccc2C(C(=O)NCCCN2CCCC2)C1c1c[nH]c2ccccc12 (stereo unspecified),–,inactive
CCOC(=O)c1cccc(NC(=O)CN(c2ccc(C)cc2)S(=O)(=O)c2c(C)noc2C)c1,–,inactive

SMILES,"activity change, negative = inhibition",Potency
c1coc(-c2nc3nc4ccccc4n3nc2-c2ccco2)c1,–,inactive
COCCNc1nc(-n2nc(C)cc2C)nc2sc3c(c12)CCCC3,–,25.1 µM (active)
COCC(=O)N1CCC2(CCCN(c3ccccc3)C2)CC1,–,inactive
CCCC(NS(=O)(=O)c1ccc(OC)cc1)C(=O)O (stereo unspecified),–,inactive
C[N+](C)(CCCCCC[N+](C)(C)CCCN1C(=O)c2cccc3cccc(c23)C1=O)CCCN1C(=O)c2cccc3cccc(c23)C1=O,–,25.1 µM (active)
CC1CCN(c2oc(-c3ccccc3F)nc2C#N)CC1,–,31.6 µM (active)
CCOC(=O)c1ccc2[nH]c(C)c(CN3CCN(C)CC3)c(=O)c2c1,–,inactive
CCCCNc1nc(C)nc2c1nc(-c1ccccc1)n2CCCCN(CC)CC,–,25.1 µM (active)
CN1CCN(c2cc(=O)n(-c3ccc(Cl)cc3)c(=O)[nH]2)CC1,–,inactive
O=C1CC2(CCCCC2)Oc2ccc(OCC(=O)N3CCOCC3)cc21,–,31.6 µM (active)
Cc1nn2c3cc(N4CCOCC4)ccc3nc2c2ccccc12,–,inactive
CCN1CCN(Cc2nc3c(c(=O)n(C)c(=O)n3C)n2CC(=O)c2ccccc2)CC1,–,25.1 µM (active)
Cc1ccc(CCn2c3c(c4ccccc42)CN(C)CC3)cn1,–,inactive
O=C(Nc1cccc(F)c1)c1ccc(S(=O)(=O)N2CCCC2)cc1,–,inactive
O=C(CCN1C(=O)c2ccccc2C1=O)NCCN1CCOCC1,–,inactive
COC(=O)[C@@]1(Cc2ccc(OC)cc2)[C@H]2c3cc(C(=O)N4CCCC4)n(Cc4ccc(OC(F)(F)F)cc4)c3C[C@H]2CN1C(=O)c1ccccc1,–,inactive
COc1ccc(CC(=O)Nc2ccc(-c3nnc(-c4ccccc4)o3)cc2)cc1,–,12.6 µM (active)
COc1ccc2nc(NC(=O)c3ccc(Br)s3)sc2c1,–,31.6 µM (active)
CCN(CCCCOC(=O)c1ccc(OC)c(OC)c1)C(C)Cc1ccc(OC)cc1 (stereo unspecified),–,inactive
CCOC(=O)c1cc2occc2n1CC(=O)NC1CCC(C)CC1 (stereo unspecified),–,inactive
CSc1nnc2c(n1)OC(c1cn(C)c3ccccc13)N(C(C)=O)c1ccccc1-2 (stereo unspecified),–,inactive
COc1ccc(OC)c2[nH]c(=O)c(CCNC(=O)C(C)(C)C)cc12,–,inactive
O=C(CSC1=Nc2ccccc2C2=NC(c3ccccc3)C(=O)N12)NCC1CCCO1 (stereo unspecified),–,31.6 µM (active)
